“And” between values parts separate entries of the source, which are not always exact repeats. Equal values may be shown once. About 2,000 (36%) of roughly 5,500 compounds were called active. Not shown: some 18% with an inconclusive outcome. No stated cut-off is given here; in the data, active means normalized growth mostly below about 0.91 (no sharp cut-off); inconclusive means no clear call, values can overlap the other calls; inactive means mostly above about 0.92. The list shows a part of the results.
Assay: chemical genetic growth profiling, strain panel (AID 1159580);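 further: tested at 20 µM; growth read once vehicle control cultures reached saturation at 30 °C; 1 = growth at the plate median or of vehicle wells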
Settings: S. cerevisiae deletion strains, growth OD

Measured: normalized growth

NC(=O)CN1CCCC1=O
inactive: locus YAL013W, strain DEP1, stronger effect = lower value 1.01 and 1 | locus YAL021C, strain ccr4, stronger effect = lower value 0.982 | locus YAL026C, strain drs2, stronger effect = lower value 0.988 | locus YAL030W, strain snc1, stronger effect = lower value 0.992 | locus YAL040C, strain CLN3, stronger effect = lower value 0.986 | locus YBL061C, strain skt5, stronger effect = lower value 0.985 | locus YBR009C, strain hhf1, stronger effect = lower value 1 | locus YBR021W, strain FUR4, stronger effect = lower value 1.02 | locus YBR023C, strain chs3, stronger effect = lower value 0.991 | locus YBR171W, strain sec66, stronger effect = lower value 0.982 | locus YBR229C, strain ROT2, stronger effect = lower value 1.01 | locus YBR231C, strain swc5, stronger effect = lower value 1 | locus YBR279W, strain paf1, stronger effect = lower value 0.99 | locus YCL011C, strain gbp2, stronger effect = lower value 0.999 | locus YCL016C, strain dcc1, stronger effect = lower value 0.986 | locus YCL029C, strain bik1, stronger effect = lower value 1.02 | locus YCL061C, strain MRC1 (second series), stronger effect = lower value 1 | locus YCL061C, strain MRC1, stronger effect = lower value 0.981 | locus YCL069W, strain vba3, stronger effect = lower value 0.996 | locus YCR088W, strain abp1, stronger effect = lower value 0.978 | locus YDL005C, strain med2, stronger effect = lower value 0.996 | locus YDL035C, strain GPR1, stronger effect = lower value 1.02 | locus YDL040C, strain nat1, stronger effect = lower value 0.993 | locus YDL074C, strain BRE1, stronger effect = lower value 0.985 | locus YDL101C, strain DUN1, stronger effect = lower value 0.999 | locus YDL134C, strain PPH21, stronger effect = lower value 1.02 | locus YDL185W, strain tfp1, stronger effect = lower value 1.01 | locus YDL192W, strain arf1, stronger effect = lower value 1.01 | locus YDR001C, strain nth1, stronger effect = lower value 0.993 | locus YDR069C, strain doa4, stronger effect = lower value 1 | locus YDR101C, strain arx1, stronger effect = lower value 0.991 | locus YDR137W, strain rgp1, stronger effect = lower value 0.98 | locus YDR159W, strain sac3, stronger effect = lower value 1.01 | locus YDR162C, strain NBP2, stronger effect = lower value 1.01 | locus YDR195W, strain ref2 0.976 | locus YDR297W, strain sur2, stronger effect = lower value 0.989 | locus YDR318W, strain mcm21, stronger effect = lower value 1.01 | locus YDR334W, strain swr1, stronger effect = lower value 0.979 | locus YDR335W, strain msn5, stronger effect = lower value 0.989 | locus YDR363W, strain ESC2, stronger effect = lower value 0.983 | locus YDR388W, stronger effect = lower value 1.01 | locus YDR392W, strain spt3, stronger effect = lower value 0.916 | locus YDR502C, strain sam2, stronger effect = lower value 1.01 | locus YEL003W, strain gim4, stronger effect = lower value 0.999 | locus YEL037C, strain rad23, stronger effect = lower value 0.986 | locus YEL061C, strain CIN8 (second series), stronger effect = lower value 0.984 | locus YEL061C, strain CIN8, stronger effect = lower value 1.01 | locus YER002W, strain NOP16, stronger effect = lower value 1 | locus YER015W, strain faa2, stronger effect = lower value 1.01 | locus YER016W, strain bim1, stronger effect = lower value 0.996 | locus YER110C, stronger effect = lower value 1.02 | locus YER111C, strain swi4, stronger effect = lower value 0.988 | locus YER155C, strain BEM2 (second series), stronger effect = lower value 0.975 | locus YER155C, strain BEM2, stronger effect = lower value 1.01 | locus YER167W, strain BCK2, stronger effect = lower value 1.01 | locus YFR010W, strain ubp6, stronger effect = lower value 0.972 | locus YGL078C, strain dbp3, stronger effect = lower value 1.02 | locus YGL086W, strain mad1, stronger effect = lower value 1 | locus YGL167C, strain pmr1, stronger effect = lower value 0.986 | locus YGL173C, strain kem1, stronger effect = lower value 0.998 | locus YGL227W, strain vid30, stronger effect = lower value 0.998 | locus YGL240W, strain doc1, stronger effect = lower value 0.993 | locus YGL248W, strain PDE1, stronger effect = lower value 0.994 | locus YGL253W, strain hxk2, stronger effect = lower value 1 | locus YGR078C, strain PAC10, stronger effect = lower value 0.991 | locus YGR135W, strain pre9, stronger effect = lower value 1.02 | locus YGR252W, strain gcn5, stronger effect = lower value 0.997 | locus YHR013C, strain ard1, stronger effect = lower value 0.963 | locus YHR027C, strain rpn1, stronger effect = lower value 0.988 | locus YHR030C, strain SLT2, stronger effect = lower value 1 and 0.994 | locus YHR079C, strain IRE1 (second series), stronger effect = lower value 1.01 | locus YHR079C, strain IRE1, stronger effect = lower value 0.995 | locus YHR094C, strain hxt1, stronger effect = lower value 1.01 | locus YHR129C, strain ARP1, stronger effect = lower value 1.01 | locus YHR142W, strain chs7, stronger effect = lower value 0.971 | locus YHR200W, strain rpn10, stronger effect = lower value 1.01 | locus YIL066C, strain RNR3, stronger effect = lower value 1.01 | locus YIL073C, strain SPO22, stronger effect = lower value 1.08 | locus YIL125W, strain kgd1, stronger effect = lower value 1.01 | locus YIR030C, strain dcg1, stronger effect = lower value 1.01 | locus YJL092W, strain hpr5, stronger effect = lower value 0.989 | locus YJL095W, strain BCK1 (second series), stronger effect = lower value 0.995 | locus YJL095W, strain BCK1, stronger effect = lower value 0.992 and 0.977 | locus YJL115W, strain asf1, stronger effect = lower value 0.985 | locus YJL129C, strain trk1, stronger effect = lower value 0.998 | locus YJL134W, strain LCB3, stronger effect = lower value 0.997 | locus YJL154C, strain vps35, stronger effect = lower value 0.987 | locus YJL164C, strain tpk1, stronger effect = lower value 0.998 | locus YJL166W, strain qcr8, stronger effect = lower value 0.968 | locus YJL168C, strain set2, stronger effect = lower value 1 | locus YJL187C, strain SWE1 (second series), stronger effect = lower value 1 | locus YJL187C, strain SWE1, stronger effect = lower value 0.982 | locus YJR043C, strain POL32, stronger effect = lower value 1.01 | locus YJR066W, strain TOR1, stronger effect = lower value 0.951 | locus YJR075W, strain HOC1, stronger effect = lower value 1 and 0.993

Source: PubChem BioAssay AID1159580 (chemical genetic matrix, 2015)
